Here are results for 35 compounds from ChEMBL document CHEMBL3433997, “St. Jude Leishmania screening dataset” (2016).

Holding throughout (assay type): functional
The target in test [1] is Solute carrier family 2, facilitated glucose transporter member 1 (Homo sapiens) (UniProt P11166). As to the kind of experiment: ST_JUDE_LEISH: Cytotoxicity at 2uM final concentration against transgenic Leishmania Mexicana promastigotes LmGLUT1 that are glucose transport deficient and complemented with the human glucose transporter GLUT1. Activity is measured by DNA content using SYBR green in vitro.

The target of test [2] is Hexose transporter 1 (Plasmodium falciparum) (UniProt O97467). As to the kind of experiment: ST_JUDE_LEISH: Cytotoxicity at 2uM final concentration against transgenic Leishmania Mexicana promastigotes LmPfHT that are glucose transport deficient and complemented with the Plasmodium falciparum hexose transporter. Activity is measured by DNA content using SYBR green in vitro.

For test [3], the target named is Glucose transporter (Leishmania mexicana) (UniProt O61059). As to the kind of experiment: ST_JUDE_LEISH: Cytotoxicity at 2uM final concentration against transgenic Leishmania Mexicana promastigotes LmGT2 that are glucose transport deficient and complemented with the L. Mexicana glucose transporter 2. Activity is measured by DNA content using SYBR green in vitro.

Sequence of Solute carrier family 2, facilitated glucose transporter member 1 (Homo sapiens) (P11166 whole entry): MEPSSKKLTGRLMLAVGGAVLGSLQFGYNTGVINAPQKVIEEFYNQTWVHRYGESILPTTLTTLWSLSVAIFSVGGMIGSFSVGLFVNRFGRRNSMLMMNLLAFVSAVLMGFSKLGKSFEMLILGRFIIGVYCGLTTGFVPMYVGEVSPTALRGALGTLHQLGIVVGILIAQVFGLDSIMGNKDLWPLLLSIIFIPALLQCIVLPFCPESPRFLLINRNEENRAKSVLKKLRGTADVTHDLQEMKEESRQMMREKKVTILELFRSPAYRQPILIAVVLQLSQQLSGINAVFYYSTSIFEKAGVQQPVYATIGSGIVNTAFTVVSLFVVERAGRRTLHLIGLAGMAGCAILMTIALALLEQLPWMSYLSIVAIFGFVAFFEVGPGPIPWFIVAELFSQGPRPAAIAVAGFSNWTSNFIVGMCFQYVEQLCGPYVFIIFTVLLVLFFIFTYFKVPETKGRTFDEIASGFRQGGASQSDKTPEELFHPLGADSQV

Broadly, the inhibition is the relative decrease from the control value, in per cent. Regarding `O=C(NCc1cccc(F)c1)c1ccc(O)c(-c2cc(Cl)cc(Cl)c2)c1`, the values for the inhibition in test [1], in test [2] and in test [3] were 4.04%, 3.75% and 4.34%, respectively.
Consider `CCOc1ccc(NC(=O)c2ccc(NCCCN3CC(C)CC(C)C3)c([N+](=O)[O-])c2)cc1` (stereo not given), for which the inhibition in test [1] is 2.9%; in test [2], 0.9%; in test [3], 1.09%.
On the same counts, the results for `CC(C)CNCc1ccc(-c2ccccc2CNC2CCN(Cc3ccccc3)CC2)cc1` are 7.04%, 7.66% and 5.95%.
For `Cc1nc(O)c2c(ccc3ccc(CNc4ccc(C(=O)N[C@@H](CCC(=O)O)C(=O)O)c(F)c4)cc32)n1`, in that order: -0.83%, 0.87% and -0.16%.
For `COc1cc2nc(N3CCC(CNC(=O)c4ccc(-c5ccc(C(=O)N(C)C)cc5)cc4)CC3)nc(N)c2cc1OC`, in that order: 1.96%, 0.11% and 1.75%.
Regarding `CN(CCCN(C)c1cc(NC(=O)c2ccc(F)cc2)ccn1)Cc1cccc(F)c1`, the inhibition in test [1] turned out to be 5%; in test [2] it was 5.98%; in test [3] it was 4.86%.
For `COc1ccc2nccc([C@@H](O)CN3CCC(NC(=O)C(=Cc4ccc(C#N)cc4)c4ccc(-c5ccccc5)cc4)CC3)c2c1`, the values for the inhibition in test [1], in test [2] and in test [3] were 1.28%, 0.19% and -0.89%, respectively.
For `O=C(Nc1cccc(Cl)c1Cl)Nc1ccnc2ccccc12`, in that order: 7.59%, 7.42% and 5.95%.
For `COc1ccccc1C1CCN(C2CCC(NC(=O)/C=C/c3ccc(OC(F)(F)F)cc3)CC2)CC1` (stereo not given), in that order: 0.94%, 1.54% and 2.36%.
For `Cc1cc(OC(C)C(=O)N2CCc3ccccc32)ccc1Cl` (stereo not given), the inhibition in test [1] turned out to be 4.58%; in test [2], 3.8%; in test [3] it was 6.71%.
On to `CC1Cc2ccccc2N1CC(=O)Nc1cc(C(F)(F)F)ccc1-n1cncn1` (stereo not given), for which the figures for the inhibition in test [1], in test [2] and in test [3] were 1.94%, 2.01% and -1.95%, respectively.
For `Cc1cccc2nc(-c3ccc(-c4cccc(CNCc5ccc(S(C)(=O)=O)cc5)c4)s3)[nH]c12`, in that order: 12.5%, 9.13% and 9.52%.
For `O=C(/C=C/c1ccc([N+](=O)[O-])cc1)N1CCC(NS(=O)(=O)c2ccc(F)cc2)CC1`, in that order: 6%, 3.96% and 7.08%.
On the same counts, the results for `Oc1ccc(CN2CCC(NCc3cccc4ccccc34)CC2)cc1` are 12.4%, 11.6% and 9.93%.
As to `CN1CCN(c2ccnc3ccc(NC(=O)Nc4cccc5c(C#N)cccc45)cc23)CC1`, the figures for the inhibition in test [1], in test [2] and in test [3] were 2.25%, 2.35% and 2.75%, respectively.
For `O=C(/C=C/c1ccc([N+](=O)[O-])cc1)N1CCC(CCN2CCC(c3c[nH]c4ccccc34)CC2)CC1`, the inhibition in test [1] is 2.33%; in test [2] it was 3.09%; in test [3], 2.47%.
On the same counts, the results for `CS(=O)(=O)Cc1ccc(Nc2nccc(NC3CCN(c4nccc(C(F)(F)F)n4)CC3)n2)cc1` are 2.96%, 1.41% and -2.6%.
On the same counts, the results for `Cc1ccccc1OCC(O)CNC1CCC(NCC(O)COc2ccccc2C)CC1` (stereo not given) are 10.2%, 10.5% and 5.8%.
Regarding `Fc1ccc(-c2oc(C3CCN(CCc4ccc(-c5noc(=S)[nH]5)cc4)CC3)nc2COCC(F)(F)F)cc1`, the inhibition in test [1] was 8.65%; in test [2], 7.22%; in test [3], 8.14%.
For `Cc1cc(N[C@@H](Cc2ccccc2)C(=O)NC2CCCC2)nc(NCCc2cccs2)n1`, in that order: 1.27%, 2.88% and 1.56%.
Turning to `CCCc1cc(Cc2cnc(N)nc2N)cc(CCC)c1OCCCCCC(=O)OCC`, the inhibition amounted to 4.7% in test [1], 2.93% in test [2] and 2.52% in test [3].
As to `CS(=O)(=O)n1c(CN2CCN(c3ncc(C(F)(F)F)cc3Cl)CC2)nc2ccccc21`, the inhibition in test [1] came to 8.28%; in test [2], 7.91%; in test [3] it was 5%.
On the same counts, the results for `COc1cc(CNC2Cc3ccccc3C2)ccc1Oc1ccc2nc[nH]c2c1` are 2.66%, 0.67% and 0.95%.
On the same counts, the results for `CCc1cccc(-n2c(=O)c3cccnc3n2CC(=O)NC2CCCC2)c1` are 3.43%, 12% and 4.05%.
On the same counts, the results for `Cc1cc(N2CCC(C)CC2)nc2cc(O)ccc12` are 1%, 0.44% and 0.89%.
`O=C(NC1CCN(Cc2ccccc2)CC1)c1cccc(-c2cc3cc(Cl)c(Cl)cc3[nH]2)c1`: the inhibition in test [1] is 2.36%; in test [2] it was -1.61%; in test [3] it was -0.91%.
For `COc1ccc(-c2csc(N(CCCN(C)C)C(=O)c3cc4c(C)nn(-c5ccccc5)c4s3)n2)cc1`, in that order: 0.66%, -0.63% and 2.84%.
On the same counts, the results for `N=C(N)Nc1nc(-c2cccc(NC(=O)C(F)(F)F)c2)cs1` are 2.35%, 2.8% and 3.35%.
For `CCN(CC)CCN(Cc1ccc(-c2ccc(C(F)(F)F)cc2)cc1)C(=O)Cn1c(CCc2cccc(C#N)c2)nc(=O)c2ccccc21`, in that order: 2.68%, 1.83% and 2.44%.
Consider `Cc1ccc(NC(=O)c2ccc(CN3CCCN(CC4CCCCC4)CC3)cc2)cc1`, for which the inhibition in test [1] was found to be 7.01%; in test [2], 8.37%; in test [3], 9.64%.
For `Clc1ccc(Nc2nc3ccc(Cl)cc3nc2Nc2ccc(Cl)cc2)cc1`, in that order: 7.56%, 6.73% and 7.3%.
Consider `Oc1ccc2[nH]cc(C3CCN(CCCCCCCCCN4CCC(c5c[nH]c6ccc(O)cc56)CC4)CC3)c2c1`, for which the inhibition was -1.57% in test [1], -1.31% in test [2] and -1.9% in test [3].
For `COc1ccc(NC(=O)Nc2nc(-c3ccc(Cl)c(C)c3)cs2)cc1N1CCN(C)CC1`, in that order: 0.68%, 3.54% and 2.63%.
For `CC(C)c1ccc(CN2CCCCC(NC(=O)c3cc(-c4cccc(F)c4)cs3)C2)cc1` (stereo not given), in that order: -2.71%, 3% and 0.54%.
As for `CO/N=C(\C)c1ccc2c(c1)CCN(CCC1CCC(NC(=O)c3cccc(-c4noc(C)n4)c3)CC1)CC2` (stereo not given), the inhibition in test [1] was 3.41%; in test [2], -1.53%; in test [3] it was 0.75%.
